In PubChem BioAssay (Tox21):
Several values for one entry are separate records, joined by “and”; a condition that tells them apart may be missing. Equal entries are not always repeated. Records with an inconclusive call do not appear. Where a call stands in place of a potency, no number is given. Some compounds were tested as several samples or in several runs, with calls that do not always agree. Activity calls are given as the source filed them. Unless noted, calls come from the whole dose curve; as a rule, active = well fitted curve in the direction sought with a large enough effect in the repeat runs; inconclusive = weak or mixed curves; inactive = no such curve, though single readings can be large; an effect the other way counts as inactive or inconclusive.

What was measured:
[1] = qHTS assay to identify small molecule agonists of the hypoxia (HIF-1) signaling pathway - cell viability counter screen (AID 1224844; calls by dose curve; note: nearly all actives have a fitted effect of over 50% in size; note: potency is the fitted concentration of half-maximal effect)
Method in brief: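 Viability counter screen: HRE-bla ME-180 cells plated 5 hrs before compound addition, treated 17 hrs at 37C and 5% CO2, then CellTiter-Glo added after the FRET reporter read; luminescence after 30 min.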

[2] = qHTS assay to identify small molecule agonists of H2AX (AID 1224845; active = well fitted activation curve with a large enough effect in the signal ratio in the repeat runs, not every such curve was filed as active; the % refers to the signal ratio; note: potency is the fitted concentration of half-maximal effect)
Method in brief: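 Wild-type CHO-K1 cells, plated overnight, exposed 3hr at 37C to 15 concentrations (0.76% DMSO final). Lysed, then HTRF anti-pH2AX (S139) cryptate and anti-H2AX-d2 antibodies, 24 hr room temperature; 665/620 nm emission read.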

[3] = qHTS assay to identify small molecule agonists of H2AX - cell viability counter screen (AID 1224847; calls by dose curve; note: nearly all actives have a fitted effect of over 30% in size; note: potency is the fitted concentration of half-maximal effect)
Method in brief: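 Viability of CHO-K1 (wild type) cells after 3 hr compound exposure was measured by CellTiter-Glo luminescence.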

[4] = qHTS RealTime-Glo MT Cell Viability Assay in HepG2 cells - 24 hour (AID 1224867); note: nearly all actives have a fitted effect of over 50% in size; note: potency is the fitted concentration of half-maximal effect
Method in brief: (§1)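 Cell number in HepG2 cultures estimated from NanoLuc luminescence generated by metabolic reduction of a prosubstrate by living cells. The homogeneous, nonlytic format allowed repeated reads at 0, 8, 16, 24, 32 and 40 h of compound exposure.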

[5] = qHTS RealTime-Glo MT Cell Viability Assay in HEK293 cells - 32 hour (AID 1224868); note: nearly all actives have a fitted effect of over 50% in size; note: potency is the fitted concentration of half-maximal effect
Method in brief: (§2)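 Homogeneous bioluminescent viability format in HEK293 cells (600 cells/well). Following 5 h at 37 C/5% CO2, 23 nL compound was pintooled; the signal was measured repeatedly during 40 h incubation.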

[6] = A CellTox Green Cytotoxicity Assay to monitor cytotoxicity in HEK293 cells - 0 hour (AID 1224869); note: nearly all actives have a fitted effect of over 50% in size; note: potency is the fitted concentration of half-maximal effect
Method in brief: (§3)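 Dead-cell fluorescence measured kinetically: asymmetric cyanine dye, HEK293, 600 cells/well, 5 h settle, 23 nL cpd/DMSO, 37 C, reads 0–40 h every 8 h.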

[7] = qHTS RealTime-Glo MT Cell Viability Assay in HepG2 cells - 40 hour (AID 1224870); note: nearly all actives have a fitted effect of over 50% in size; note: potency is the fitted concentration of half-maximal effect
Method in brief: (§4)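 HepG2 cells (600/well) mixed with RealTime-Glo MT reagent, settled 5 h at 37 C/5% CO2 before compound addition. Nonlytic NanoLuc luminescence from viable-cell prosubstrate reduction read repeatedly during 40 h treatment at 37 C.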

[8] = A CellTox Green Cytotoxicity Assay to monitor cytotoxicity in HEK293 cells - 40 hour (AID 1224871); note: nearly all actives have a fitted effect of over 45% in size; note: potency is the fitted concentration of half-maximal effect
Method in brief: as §3

[9] = qHTS RealTime-Glo MT Cell Viability Assay in HEK293 cells - 16 hour (AID 1224872); note: nearly all actives have a fitted effect of over 50% in size; note: potency is the fitted concentration of half-maximal effect
Method in brief: as §2

[10] = qHTS RealTime-Glo MT Cell Viability Assay in HepG2 cells - 8 hour (AID 1224873); note: nearly all actives have a fitted effect of over 55% in size; note: potency is the fitted concentration of half-maximal effect
Method in brief: as §4

[11] = qHTS RealTime-Glo MT Cell Viability Assay in HEK293 cells - 40 hour (AID 1224874); conditions: RealTime-Glo luminescence; max response: stronger effect = lower value; note: nearly all actives have a fitted effect of over 50% in size; note: potency is the fitted concentration of half-maximal effect
Method in brief: (§5)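 600 HEK293 cells per well, dispensed already mixed with RealTime-Glo MT reagents. Compound dosing came 5 h later. The same wells were read for luminescence at 0, 8, 16, 24, 32 and 40 h of exposure at 37 C.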

[12] = A CellTox Green Cytotoxicity Assay to monitor cytotoxicity in HEK293 cells - 24 hour (AID 1224875); note: nearly all actives have a fitted effect of over 45% in size; note: potency is the fitted concentration of half-maximal effect
Method in brief: as §3

[13] = A CellTox Green Cytotoxicity Assay to monitor cytotoxicity in HepG2 cells - 16 hour (AID 1224876); note: nearly all actives have a fitted effect of over 45% in size; note: potency is the fitted concentration of half-maximal effect
Method in brief: (§6)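 First, HepG2 cells (600/well) mixed with reagent were plated; second, after 5 h at 37 C they received compounds via pintool; third, fluorescence was measured at 0 h through 40 h at 8 h intervals.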

[14] = qHTS RealTime-Glo MT Cell Viability Assay in HepG2 cells - 32 hour (AID 1224877); note: nearly all actives have a fitted effect of over 55% in size; note: potency is the fitted concentration of half-maximal effect
Method in brief: as §1

[15] = A CellTox Green Cytotoxicity Assay to monitor cytotoxicity in HepG2 cells - 24 hour (AID 1224878); note: nearly all actives have a fitted effect of over 45% in size; note: potency is the fitted concentration of half-maximal effect
Method in brief: as §6

[16] = A CellTox Green Cytotoxicity Assay to monitor cytotoxicity in HepG2 cells - 40 hour (AID 1224879); note: nearly all actives have a fitted effect of over 40% in size; note: potency is the fitted concentration of half-maximal effect
Method in brief: as §6

[17] = qHTS RealTime-Glo MT Cell Viability Assay in HEK293 cells - 0 hour (AID 1224880)
Method in brief: as §5

[18] = qHTS assay to identify small molecule agonists of the estrogen related receptor (ERR) signaling pathway from Tox21 library (AID 1224849; calls by dose curve; note: nearly all actives have a fitted effect of over 15% in size); conditions: ERR reporter cell line, ONE-Glo luciferase, 18 h; at 92.4 µM (top of the series) unless noted
Method in brief: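 Quantitative HTS in agonist format: NTP ERR cell line, compounds transferred in DMSO after 6 h plating, 18 h incubation at 37 C, ONE-Glo luminescence endpoint.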

[19] = qHTS assay to identify small molecule antagonists of the estrogen related receptor (ERR) signaling pathway from Tox21 library (AID 1224848); note: nearly all actives have a fitted effect of over 50% in size; note: potency is the fitted concentration of half-maximal effect
Method in brief: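 Compounds dissolved in DMSO are pin-transferred onto ERR reporter cells (2,000 per well) that have settled for 6 h at 37 C. Plates then incubate 18 h at 37 C before ONE-Glo luciferase reagent and a luminescence read 30 min later.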

[20] = qHTS assay to identify small molecule agonists of the hypoxia (HIF-1) signaling pathway (AID 1224846; active = well fitted activation curve with a large enough effect in the signal ratio in the repeat runs, not every such curve was filed as active; the % refers to the signal ratio)
Method in brief: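 Agonist mode reporter screen. ME-180 cells stably expressing bla under HRE control received test compounds in DMSO for 17 hrs (37C, 5% CO2), and beta-lactamase activity was then detected with the CCF4-AM FRET substrate.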

CCCCc1ccccc1
Potency [1]: inactive
Potency [2]: inactive
Potency [3]: inactive
Potency [4]: inactive
Potency [5]: inactive
Potency [6]: inactive
Potency [7]: inactive
Potency [8]: inactive
Potency [9]: inactive
Potency [10]: inactive
max response [11]: -16% (inactive)
Potency [12]: inactive
Potency [13]: inactive
Potency [14]: inactive
Potency [15]: inactive
Potency [16]: inactive
Potency [17]: inactive

C=Cc1cccc(CCl)c1
Potency [1]: inactive
Potency [2]: inactive
Potency [3]: inactive
Potency [4]: inactive
Potency [5]: inactive
Potency [6]: inactive
Potency [7]: inactive
Potency [8]: inactive
Potency [9]: inactive
Potency [10]: inactive
max response [11]: 4.68% (inactive)
Potency [12]: inactive
Potency [13]: inactive
Potency [14]: inactive
Potency [15]: inactive
Potency [16]: inactive
Potency [17]: inactive

CCC[CH2][Sn]([CH2]CCC)([CH2]CCC)[CH2]CCC
Potency [1]: 11 µM (active)
Potency [2]: 8 µM (active)
Potency [3]: 14.2 µM (active)
activity change, positive = activation [18]: -63.4% (inactive)
Potency [4]: 6.16 µM (active)
Potency [5]: 8.71 µM (active)
Potency [6]: 49 µM (active)
Potency [7]: 4.9 µM (active)
Potency [8]: 12.3 µM (active)
Potency [9]: 9.77 µM (active)
Potency [10]: 11 µM (active)
Potency [11]: 7.76 µM (active)
Potency [12]: 17.4 µM (active)
Potency [13]: 17.4 µM (active)
Potency [14]: 4.9 µM (active)
Potency [15]: 13.8 µM (active)
Potency [16]: 11 µM (active)

O=C1C[C@@H]2OCC=C3CN4CC[C@]56c7ccccc7N1[C@H]5[C@H]2[C@H]3C[C@H]46
Potency [1]: inactive
Potency [2]: inactive
Potency [3]: inactive
Potency [19]: inactive
activity change, positive = activation [18]: -3.01% [at 42.5 µM] (inactive)
Potency [4]: inactive
Potency [6]: inactive
Potency [7]: inactive
Potency [8]: inactive
Potency [10]: inactive
Potency [12]: inactive
Potency [13]: inactive
Potency [14]: inactive
Potency [15]: inactive
Potency [16]: inactive
Potency [17]: inactive

Clc1ccc(C(c2ccc(Cl)cc2)C(Cl)Cl)cc1
Potency [1]: 49 µM (active)
Potency [2]: 89.8 µM (active)
Potency [3]: 80 µM (active)
Potency [4]: inactive
Potency [5]: 49.8 µM (active) and 43.6 µM (active)
Potency [6]: inactive
Potency [7]: inactive
Potency [8]: 55.8 µM (active) and 49 µM (active)
Potency [9]: 44.4 µM (active) and 43.6 µM (active)
Potency [10]: inactive
Potency [11]: 49.8 µM (active) and 43.6 µM (active)
Potency [13]: inactive
Potency [14]: inactive
Potency [15]: inactive
Potency [16]: inactive
Potency [17]: inactive

CC1=C2C[C@H]3[C@@H](CC=C4C[C@@H](O)CC[C@@]43C)[C@@H]2CC[C@]12O[C@@H]1C[C@H](C)CN[C@H]1[C@H]2C
Potency [1]: inactive
Potency [2]: inactive
Potency [20]: inactive
Potency [4]: inactive
Potency [5]: 16.9 µM (active)
Potency [6]: inactive
Potency [7]: inactive
Potency [10]: inactive
Potency [11]: 16.9 µM (active)
Potency [14]: inactive
Potency [16]: 26.8 µM (active)
Potency [17]: inactive

COP(=O)(OC)Oc1ccc([N+](=O)[O-])cc1
Potency [1]: inactive
Potency [2]: inactive
Potency [3]: inactive
Potency [19]: 30.6 µM (active)
activity change, positive = activation [18]: -54.1% (inactive)
Potency [4]: inactive
Potency [5]: inactive
Potency [6]: inactive
Potency [7]: inactive
Potency [8]: inactive
Potency [9]: inactive
Potency [10]: inactive
max response [11]: -20.5% (inactive)
Potency [12]: inactive
Potency [13]: inactive
Potency [14]: inactive
Potency [15]: inactive
Potency [16]: inactive
Potency [17]: inactive

CC(Cc1ccc(O)cc1)NCC(O)c1cc(O)cc(O)c1 (stereo unspecified)
Potency [1]: inactive
Potency [2]: inactive
Potency [3]: inactive
Potency [4]: inactive
Potency [5]: inactive
Potency [6]: inactive
Potency [7]: inactive
Potency [8]: inactive
Potency [9]: inactive
Potency [10]: inactive
max response [11]: 1.61% (inactive)
Potency [12]: inactive
Potency [13]: inactive
Potency [14]: inactive
Potency [15]: inactive
Potency [16]: inactive
Potency [17]: inactive

CCC1COC(Cn2cncn2)(c2ccc(Cl)cc2Cl)O1 (stereo unspecified)
Potency [1]: inactive
Potency [2]: inactive
Potency [20]: inactive
Potency [4]: inactive
Potency [6]: inactive
Potency [7]: inactive
Potency [8]: inactive
Potency [10]: inactive
Potency [12]: inactive
Potency [13]: inactive
Potency [14]: inactive
Potency [15]: inactive

CCCCCCCCCCCCCCn1cc[n+](C)c1
Potency [1]: 24.6 µM (active) and 43.2 µM (active) and inactive
Potency [2]: inactive
Potency [3]: 12.7 µM (active) and 22.3 µM (active)
Potency [19]: 1.73 µM (active) and 1.35 µM (active)
activity change, positive = activation [18]: -74.5% (inactive) and -73.1% (inactive) and -26.1% (inactive)
Potency [4]: 24.6 µM (active) and 48.5 µM (active) and inactive
Potency [5]: 8.72 µM (active) and 4.32 µM (active)
Potency [6]: inactive
Potency [7]: 21.9 µM (active) and 34.3 µM (active) and inactive
Potency [8]: 39 µM (active) and 38.5 µM (active) and inactive
Potency [9]: 55 µM (active) and 24.3 µM (active)
Potency [10]: 49.1 µM (active) and inactive
Potency [11]: 2.76 µM (active) and 1.93 µM (active)
Potency [14]: 21.9 µM (active) and 38.5 µM (active) and inactive
Potency [16]: 19.5 µM (active) and 21.6 µM (active) and inactive
Potency [17]: inactive

CN1C(=O)[C@@H](NC(=O)c2cc3ccccc3[nH]2)N=C(c2ccccc2)c2ccccc21
Potency [1]: inactive
Potency [2]: inactive
Potency [3]: inactive
activity change, positive = activation [18]: -21.2% [at 42.5 µM] (inactive)
Potency [5]: inactive
Potency [6]: inactive
Potency [7]: inactive
Potency [8]: inactive
Potency [9]: inactive
max response [11]: 20% (inactive)
Potency [12]: inactive
Potency [13]: inactive
Potency [14]: inactive
Potency [16]: inactive
Potency [17]: inactive

CCOC(=O)Cc1ccccc1
Potency [1]: inactive
Potency [2]: inactive
Potency [3]: inactive
Potency [4]: inactive
Potency [5]: inactive
Potency [6]: inactive
Potency [7]: inactive
Potency [8]: inactive
Potency [9]: inactive
Potency [10]: inactive
max response [11]: 17.4% (inactive)
Potency [12]: inactive
Potency [14]: inactive
Potency [15]: inactive
Potency [16]: inactive
Potency [17]: inactive

CCOP(=O)(OCC)Oc1nc(Cl)c(Cl)cc1Cl
Potency [1]: inactive
Potency [2]: inactive
Potency [3]: inactive
Potency [4]: inactive
Potency [5]: inactive
Potency [6]: inactive
Potency [7]: inactive
Potency [8]: inactive
Potency [9]: inactive
Potency [10]: inactive
max response [11]: -5.34% (inactive)
Potency [12]: inactive
Potency [14]: inactive
Potency [15]: inactive
Potency [16]: inactive
Potency [17]: inactive
